In the supplement of paper PMC4466140:

Columns and labels:
Assay in all cases: SPOT peptide array binding signal intensity (averaged, normalized) (arbitrary units (background-subtracted, floor 0; scale differs between SH3 domains)); higher = stronger binding of the SH3 domain to the peptide
ScBbc1 = target: ScBbc1
How it was run: (§1)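 Spot intensities were captured after detection with anti-GST antibody, an HRP-linked anti-mouse secondary and luminol, and quantified with Genespotter. The probes were GST-fused SH3 domains from four yeast species, produced in E. coli BL21(DE3), purified on glutathione Sepharose and incubated at 10 μg/ml overnight at 4°C on cellulose-bound synthetic 15-mer peptides with cysteines replaced by serines. Binding signal is the normalized, background-subtracted spot intensity averaged over replicates, and its arbitrary units differ between domains.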

ScBem1-D1 = target: ScBem1-D1
How it was run: as §1

ScBzz1-D1 = target: ScBzz1-D1
How it was run: as §1

ScBzz1-D2 = target: ScBzz1-D2
How it was run: as §1

ScCyk3 = target: ScCyk3
How it was run: as §1

ScFus1 = target: ScFus1
How it was run: as §1

ScHof1 = target: ScHof1
How it was run: as §1

ScHse1 = target: ScHse1
How it was run: as §1

ScLsb1 = target: ScLsb1
How it was run: as §1

ScLsb2 = target: ScLsb2
How it was run: as §1

ScLsb3 = target: ScLsb3
How it was run: as §1

ScLsb4 = target: ScLsb4
How it was run: as §1

ScMyo3 = target: ScMyo3
How it was run: as §1

ScMyo5 = target: ScMyo5
How it was run: as §1

ScNbp2 = target: ScNbp2
How it was run: as §1

ScPex13 = target: ScPex13
How it was run: as §1

ScRvs167 = target: ScRvs167
How it was run: as §1

ScSho1 = target: ScSho1
How it was run: as §1

ScSla1-D1-D2 = target: ScSla1-D1-D2
How it was run: as §1

ScSla1-D3 = target: ScSla1-D3
How it was run: as §1

SpAbp1-D1 = target: SpAbp1-D1
How it was run: as §1

SpBbc1 = target: SpBbc1
How it was run: as §1

SpBzz1-D1 = target: SpBzz1-D1
How it was run: as §1

SpBzz1-D2 = target: SpBzz1-D2
How it was run: as §1

SpCyk3 = target: SpCyk3
How it was run: as §1

SpHof1 = target: SpHof1
How it was run: as §1

SpHof1-2 = target: SpHof1-2
How it was run: as §1

SpHof1-3 = target: SpHof1-3
How it was run: as §1

SpHse1 = target: SpHse1
How it was run: as §1

SpLsb1 = target: SpLsb1
How it was run: as §1

SpLsb4 = target: SpLsb4
How it was run: as §1

SpMyo1 = target: SpMyo1
How it was run: as §1

SpNbp2 = target: SpNbp2
How it was run: as §1

SpPex13 = target: SpPex13
How it was run: as §1

SpRvs167 = target: SpRvs167
How it was run: as §1

SpSla1-D1-D2 = target: SpSla1-D1-D2
How it was run: as §1

SpSla1-D3 = target: SpSla1-D3
How it was run: as §1

TKPTPPPKPSHLKPK
SPOT peptide array binding signal intensity (ScBbc1): ≤ 0 | SPOT peptide array binding signal intensity (ScBem1-D1): 1.5 | SPOT peptide array binding signal intensity (ScBzz1-D1): 4 | SPOT peptide array binding signal intensity (ScBzz1-D2): 59.5 | SPOT peptide array binding signal intensity (ScCyk3): ≤ 0 | SPOT peptide array binding signal intensity (ScFus1): 7.5 | SPOT peptide array binding signal intensity (ScHof1): 2 | SPOT peptide array binding signal intensity (ScHse1): 4 | SPOT peptide array binding signal intensity (ScLsb1): 0.5 | SPOT peptide array binding signal intensity (ScLsb2): ≤ 0 | SPOT peptide array binding signal intensity (ScLsb3): 1800 | SPOT peptide array binding signal intensity (ScLsb4): ≤ 0 | SPOT peptide array binding signal intensity (ScMyo3): 0.5 | SPOT peptide array binding signal intensity (ScMyo5): ≤ 0 | SPOT peptide array binding signal intensity (ScNbp2): 13 | SPOT peptide array binding signal intensity (ScPex13): 981 | SPOT peptide array binding signal intensity (ScRvs167): 4.17 | SPOT peptide array binding signal intensity (ScSho1): 1320 | SPOT peptide array binding signal intensity (ScSla1-D1-D2): 11 | SPOT peptide array binding signal intensity (ScSla1-D3): 1.75 | SPOT peptide array binding signal intensity (SpAbp1-D1): 481 | SPOT peptide array binding signal intensity (SpBbc1): 0.5 | SPOT peptide array binding signal intensity (SpBzz1-D1): 344 | SPOT peptide array binding signal intensity (SpBzz1-D2): ≤ 0 | SPOT peptide array binding signal intensity (SpCyk3): ≤ 0 | SPOT peptide array binding signal intensity (SpHof1): 2 | SPOT peptide array binding signal intensity (SpHof1-2): ≤ 0 | SPOT peptide array binding signal intensity (SpHof1-3): 64 | SPOT peptide array binding signal intensity (SpHse1): 9.25 | SPOT peptide array binding signal intensity (SpLsb1): 251 | SPOT peptide array binding signal intensity (SpLsb4): 43.5 | SPOT peptide array binding signal intensity (SpMyo1): ≤ 0 | SPOT peptide array binding signal intensity (SpNbp2): 2.5 | SPOT peptide array binding signal intensity (SpPex13): 7 | SPOT peptide array binding signal intensity (SpRvs167): 142 | SPOT peptide array binding signal intensity (SpSla1-D1-D2): ≤ 0 | SPOT peptide array binding signal intensity (SpSla1-D3): 2.5
